Sampled rows, rich in hits. Any-hit rate of the full collection: about 1.5%.
RTF Ca sens act: increases calcium sensitivity of human cardiac regulated thin filaments; P19429+P45379; IANBD-labeled TnC RTF fluorescence at EC20 calcium; 0% EC20 calcium, 100% full calcium; activation, % at 7.2 µM; 340,000 compounds, 0.24% hits; AID 493008;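 active = activation above the mean over all tested compounds plus 3 SD, cut at about 30% in these data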;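 also: rise in fluorescence read as greater calcium sensitivity of cardiac thin filaments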
Cardiac RTF inh: cardiac RTF calcium desensitization | inhibition, % at 7.15 µM | 340,000 compounds, 0.12% hits | P19429+P45379 | IANBD-labeled cardiac RTF, Ca2+ fluorescence;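 active = inhibition above the mean inhibition of all tested compounds plus 3 SD, cut at about 17% in these data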;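 also: assay run at fixed EC70 calcium of 1.6 mM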
IDE cell activ: boosts human insulin-degrading enzyme activity in HEK cells; FAbeta-B cleavage, fluorescence polarization; 0% vehicle, 100% cell-free pure enzyme wells; AID 493087; activation, % at 5.96 µM; 340,000 compounds, 0.073% hits; P14735;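 active = activation above the mean of all tested compounds plus 3 SD, set per screening campaign, cut at about 17% in these data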
CRFR2-BP antag: CRF-BP/CRF-R2 complex antagonism. HEK293 CRF-R2/CRF-BP, CRF-induced calcium fluorescence. inhibition, % at 11.8 µM. 350,000 compounds, 0.59% hits. AID 588475;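 active = inhibition of the ligand-induced calcium signal above about 50% at the single tested concentration, limit read from the data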
IDE cell inh: inhibitors of human insulin-degrading enzyme in cells | HEK cells, FAbetaB cleavage, fluorescence polarization | inhibition, % at 5.59 µM | 320,000 compounds, 0.41% hits | P14735;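 active = percent inhibition above the average of all tested compounds plus 3 SD, set per screening campaign, cut at about 16% in these data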;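 also: IDE supplied by intact live HEK cells; FP after avidin binding of uncleaved biotin substrate so inhibition keeps polarization high; 0% = DMSO wells and 100% = 60 µM reference IDE inhibitor Ii1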
CRFR2-BP ag: agonists of human CRF-binding protein/CRF-R2 receptor complex; HEK293 CRF-R2/CRF-BP, calcium dye fluorescence (FLIPR); percent of saturating CRF peptide response; activation, % at 13.2 µM; 350,000 compounds, 0.46% hits; AID 588473;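 active = activation of at least 50%, plus an integration ratio under a set limit after plate pattern correction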;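 also: plate controls were neutral control wells without compound for no effect and CRF at EC100 for full effect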
Numbers without * were called inactive; / = no result shown.

SMILES	RTF Ca sens act	Cardiac RTF inh	IDE cell activ	CRFR2-BP antag	IDE cell inh	CRFR2-BP ag
COc1ccc(Cn2c(C)nc3c(c(=O)c4ccccc4n3C)c2=O)cc1	-2.6	-4.7	-1.0	-3.6	1.7	-0.2
CC1CC(C)CN(C2CCCCC2NS(=O)(=O)c2ccc(Cl)cc2)C1 (centres undefined)	-2.9	-3.1	-1.1	-10.6	-4.3	54.8*
COc1ccccc1N1CCN(C(c2ccc(Cl)cc2)c2nnnn2C(C)(C)C)CC1 (centres undefined)	0.1	-2.9	4.8	119.0*	3.9	-1.6
CC[C@@H]1CCCCc2ccccc2[C@H](C(=O)C[C@H](O)CC(C)=O)OC1=O	-2.4	-0.4	4.3	51.3*	0.5	1.2
O=c1[nH][nH]cc1C=Nc1ccc(Cl)cc1	-5.7	-1.3	4.4	72.0*	5.0	-0.7
COc1ccc(NC(=O)COc2cccc3c2CCN(C)C3=O)c(OC)c1	-3.7	-2.3	0.7	2.3	5.3	-1.0
c1nnc(NC2=NCCC2)s1	3.8	6.4	6.7	-4.5	-4.2	-2.7
CCN(CC)c1ccc(/C=c2/sc3nnc(-c4ccccc4C)n3c2=O)cc1	43.2*	-18.9	-4.3	-194.2	7.9	132.6*
CCOc1ccc2nc(/N=C/c3nc(-c4ccc(Br)cc4)oc3O)sc2c1	14.7	-0.7	-15.1	-116.0	5.0	146.7*
COC(=O)c1cc(N2CCN(C)CC2)nc2ccccc12	50.4*	-62.5	4.0	-1.2	-1.6	17.9
CC(Oc1ccccc1F)c1nnc(SCC(=O)N(c2ccccc2)C2CCS(=O)(=O)C2)o1 (centres undefined)	-0.9	-7.1	7.9	0.9	1.6	-0.6
COc1ccc(-c2sc(Nc3ccc(F)c(F)c3F)nc2CCC(=O)NN)cc1	-2.1	-24.3	4.5	-37.5	6.2	0.0
COc1cccc(NC(=O)C(=O)NCCC2CCCCN2S(=O)(=O)c2ccccc2)c1 (centres undefined)	-5.1	-2.7	5.4	-10.6	8.8	2.1
C#CCOCCOCCOCCNc1nc(N2CCN(C(=O)CCCCCCCCCCNC(=O)Cn3cc(CCCCCN)nn3)CC2)nc(N2CCN(C(=O)CCCCCCCCCCNC(=O)[C@@H](CCC(=O)O)n3cc(CCCCCN)nn3)CC2)n1	1.6	1.2	2.4	-1.1	-5.0	5.1
COc1cccc(CN2CC(C(=O)NCc3ccc(Cl)s3)CCC2=O)c1 (centres undefined)	-4.2	4.0	1.8	63.2*	/	0.7
O=C(O)C(Cc1ccccc1)Nc1ccc([N+](=O)[O-])cc1[N+](=O)[O-] (centres undefined)	3.0	0.8	5.8	53.2*	5.2	3.5
CCOC(=O)c1c(C(F)(F)C(F)(F)C(F)(F)C(F)(F)F)n[nH]c1C	2.6	-2.5	0.6	54.2*	2.0	6.1
CC(C)(C)c1ccc(C(=O)NN2C(=O)CSC2=S)cc1	-0.7	-1.8	-5.0	5.4	1.3	1.7
O=C(N/N=C\c1ccc(Cl)s1)c1ccc(Cn2cccn2)o1	-7.9	-8.3	1.7	-3.8	14.6	-0.3
CCOc1ccc(N(C)C(=O)CCc2nnc3ccc(NCc4ccco4)nn23)cc1	-0.1	-1.9	2.2	-9.0	-0.5	0.5
CCCCCCNC(=O)C(C#N)c1nc2ccccc2nc1N1CCCC1 (centres undefined)	38.1*	4.7	-6.7	-137.0	-1.5	181.6*
COc1cc(/C=C/C(=O)OCC(=O)N(CC(C)C)c2c(N)n(Cc3ccccc3)c(=O)[nH]c2=O)ccc1O	-5.2	-3.3	0.5	-41.3	/	119.6*
CCc1nc(NCCC(C)C)c(C#N)c2c1CCCC2	11.0	2.8	-0.7	58.6*	1.1	4.3
COc1ccc(-c2nc3c(c(=O)c4ccccc4n3C)c(=O)n2Cc2ccccc2)cc1	3.3	-2.1	5.0	-36.7	1.8	52.7*
CCCCn1c(N)c(N(CC(C)C)C(=O)Cc2ccc(S(=O)(=O)N3CCOCC3)s2)c(=O)[nH]c1=O	24.5	-37.0	-4.6	-53.2	/	54.3*
SMILES	RTF Ca sens act	Cardiac RTF inh	IDE cell activ	CRFR2-BP antag	IDE cell inh	CRFR2-BP ag
O=C1CCCc2cc3c(ccc4ccccc43)cc21	2.0	9.3	-10.1	-0.8	/	1.2
Cc1nn(C)cc1C(C(=O)NC1CCCCC1)N(C(=O)Cc1cccs1)c1ccc(Cl)cc1 (centres undefined)	0.6	2.1	1.6	-56.3	1.7	58.1*
COc1ccc(NC(=O)c2ccc(NC(=O)CSc3nc(N)cc(=O)[nH]3)cc2)cc1	6.3	3.6	-4.4	4.7	0.1	0.3
CCOc1ccc(NC(=O)COC(=O)CN2CCCCCC2=O)cc1	2.8	-4.0	-1.4	0.6	4.3	-4.0
O=C(c1cccc([N+](=O)[O-])c1)c1ccc2c(c1)OCCOCCOCCO2	/	/	/	58.3*	-1.6	1.2
O=C(NN(Cc1ccccc1)Cc1ccccc1)c1ccccc1	5.9	6.6	0.8	9.8	/	-3.4
CCCCn1c(N)c(N(CCC(C)C)C(=O)Cc2ccc(S(=O)(=O)N3CCOCC3)s2)c(=O)[nH]c1=O	8.9	-26.6	-5.9	99.7*	3.2	6.0
Cn1c(=O)c2cc3ccc(Cl)cc3nc2n(C)c1=O	/	/	/	52.2*	10.6	-0.8
COc1ccccc1/C=C/C=C1\Oc2c(ccc(O)c2CN(C)C)C1=O	107.4*	-147.1	-17.3	-33.3	9.9	41.0
COc1ccc(CN(C2CCCCC2C)S(=O)(=O)c2ccc(S(=O)(=O)N(C)C)cc2)cc1OC (centres undefined)	5.5	-12.0	3.8	-139.1	-4.5	147.9*
C/C(=N\NC(=O)c1ccc(O)cc1)c1cccc(NC(=O)c2ccccc2C)c1	-4.6	-5.0	-1.6	-6.1	0.6	-0.9
CCN(CC)c1ccc(/C=c2\sc3nnc(-c4ccccc4Cl)n3c2=O)cc1	46.9*	-62.1	-5.3	-98.9	3.5	112.5*
CC(C)(C)n1nnnc1C(c1ccc(Cl)cc1)N(Cc1cccnc1)Cc1ccco1 (centres undefined)	-2.1	10.7	-6.8	59.0*	-4.7	7.9
CCN1C(=O)C(=CC=CN(C)c2ccccc2)SC1=S	/	/	/	-64.8	/	103.3*
CNC(=S)N1CCc2cc(OC)c(OC)cc2C1COc1ccc(OC)cc1 (centres undefined)	4.7	-4.3	9.0	1.5	8.6	-3.8
O=C1c2cccc3c([N+](=O)[O-])ccc(c23)C(=O)N1c1ccccn1	-1.8	4.0	-7.5	60.1*	1.7	6.7
COc1ccc(/C=N/NS(=O)(=O)c2ccc(C)cc2)cc1OC(=O)c1ccccc1	12.0	-11.2	2.8	-13.0	2.4	1.1
C=CCN1C(c2ccc(Br)cc2)=CS/C1=C(\C#N)c1nnc(N2CCOCC2)n1-c1ccccc1	2.6	-5.3	2.2	13.6	/	-2.0
O=C(ON=C1CCN(c2ccc([N+](=O)[O-])cc2)CC1)c1ccccc1	-1.3	-0.4	-0.3	64.3*	-0.1	-2.4
Brc1ccc(OCc2ccccc2)c(CNCc2ccncc2)c1	-0.7	-3.5	-16.6	10.5	11.2	-1.9

Screens deposited in PubChem by several laboratories.
